Compound activity as filed in PubChem BioAssay.
Shown are actives, neighbours in structure and some others; about 0.93% of the full set was active somewhere.
PLK1 inh: PLK1 (human) kinase inhibition; P53350; recombinant PLK1 kinase, TR-FRET peptide phosphorylation; inhibition, % at 10 µM; 97,000 tested, 0.53% active; AID 619;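 active = inhibition of 50% or more in the single-concentration screen; inactive = inhibition below 50%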;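 also: 0% = DMSO max control and 100% = H-89 dihydrochloride min control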
Target sequence (P53350 whole entry, looked up): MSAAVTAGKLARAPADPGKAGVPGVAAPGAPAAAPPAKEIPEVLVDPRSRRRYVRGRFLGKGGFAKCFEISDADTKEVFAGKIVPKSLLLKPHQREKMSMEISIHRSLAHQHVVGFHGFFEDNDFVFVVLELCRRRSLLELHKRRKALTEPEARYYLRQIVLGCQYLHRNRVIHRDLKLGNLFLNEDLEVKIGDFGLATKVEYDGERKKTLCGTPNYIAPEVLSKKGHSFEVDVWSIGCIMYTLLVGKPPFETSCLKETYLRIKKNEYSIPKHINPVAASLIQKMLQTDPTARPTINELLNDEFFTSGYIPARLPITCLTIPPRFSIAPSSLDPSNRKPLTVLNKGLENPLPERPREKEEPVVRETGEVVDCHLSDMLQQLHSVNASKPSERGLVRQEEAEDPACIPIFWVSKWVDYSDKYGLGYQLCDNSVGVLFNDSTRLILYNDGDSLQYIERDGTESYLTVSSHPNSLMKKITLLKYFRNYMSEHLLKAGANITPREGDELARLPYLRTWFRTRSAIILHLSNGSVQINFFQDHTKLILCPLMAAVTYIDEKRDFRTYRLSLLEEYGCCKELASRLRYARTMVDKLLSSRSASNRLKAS
LYP inh 2: blocks human PTPN22 phosphatase activity | 96,000 tested, 0.21% active | inhibition, % at 2 µM | AID 640 | recombinant LYP catalytic domain, DiFMUP fluorescence | Q9Y2R2;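 active = inhibition at 2 µM at or above a set limit, the screen mean plus 3 SD, cut at about 24% in these data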;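 also: 0% = DMSO with enzyme and 100% = enzyme fully blocked by orthovanadate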
PLK1 PBD inh: inhibitors of human Plk1 polo box domain binding. P53350. Plk1 PBD phosphopeptide binding, fluorescence polarization. inhibition, %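 (tested at about 20 µM)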. 97,000 tested, 0.13% active. AID 693; in the data active = inhibition above about 34%, passing the limit was not always enough
LYP act: activators of human LYP (PTPN22) phosphatase; 96,000 tested, 0.11% active; activation, % at 2 µM; AID 697; Q9Y2R2; recombinant LYP, DiFMUP fluorescence; 0 = plate median, 100 = signal doubled;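 active = activation at 2 µM above a set limit, the mean plus 5 SD, cut at about 37% in these data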
* marks the source's active call; other numbers are inactive results; . = not tested or not shown.

SMILES	PLK1 inh	LYP inh 2	PLK1 PBD inh	LYP act
CCOC(=O)CC(=O)CSc1nc2cc(C)ccc2cc1C	-8.4	-1.9	-19.3	1.8
O=S1(=O)CCN2C=Nc3sc4c(c3C2=N1)CCCC4	-10.4	-3.1	11.0	1.6
O=C(CCN1CCN(c2ccccc2)CC1)Nc1nccs1	65.4*	5.4	-5.2	-3.0
CCOc1ccc(C2CC(=O)NC(SC)=C2C#N)cc1 (centres undefined)	-14.9	-5.4	-0.6	2.4
Cc1cc(NC(=O)CSc2ccc3nnc(-c4cccs4)n3n2)no1	-8.5	-3.3	-11.1	2.7
O=C1c2ccccc2C(=O)N1CCN1CCCCC1	-12.0	1.2	10.5	1.1
CCN1CCN(C(=O)Nc2ccccc2OC)CC1	-10.2	4.9	-25.3	-6.2
COc1ccc(C2C(=O)N(C3CCCCC3)CC(=O)N2C2CCCCC2)cc1 (centres undefined)	-8.6	24.6*	5.9	-24.3
Cc1cccc(NC(=O)CSc2ncnc3nc[nH]c23)c1	55.4*	-11.3	20.8	13.7
Cn1c(=O)cc(SCC(=O)NCCCN2CCN(c3ccc(F)cc3)CC2)c2ccccc21	0.3	-5.1	-20.4	2.7
O=S(=O)(Nc1nc2ccccc2[nH]1)c1ccc(Cl)cc1	60.9*	3.1	11.8	-5.2
CC1CN(Cc2nc3c(c(=O)[nH]c(=O)n3C)n2CCN2CCOCC2)CC(C)O1 (centres undefined)	-9.0	3.6	1.9	-5.0
CCOC(=O)N1CCC(N2C(=O)c3cc(C(=O)NC4CCCCC4)ccc3C2O)CC1 (centres undefined)	60.8*	.	1.6	.
CCn1c(O)c(C=Nc2ccccc2)n(-c2ccccc2)c1=S	-8.6	-1.2	1.5	-0.4
Cc1cc([N+](=O)[O-])nn1CC(=O)NNC(=S)Nc1ccc([N+](=O)[O-])cc1	-8.2	35.3*	20.6	-33.1
COCCn1c(CN2CCN(C)CC2)nc2c1c(=O)n(C)c(=O)n2C	66.0*	.	-23.0	.
O=C(CN1CCN(c2ccccc2)CC1)Nc1nccs1	-6.1	-12.7	23.6	12.1
CC(=O)Nc1cc(OC(C)=O)c2nonc2c1OC(C)=O	4.6	-12.4	53.6*	11.2
O=C(N1CCCC1)C12CCC3CC(CC(C3)C1)C2	-40.3	12.5	-8.7	-11.1
COCCn1c(Cc2ccccc2)nnc1SCc1nc2ccccc2c(=O)[nH]1	-8.3	27.7*	21.6	-25.0
O=C(COC(=O)c1cc[n+]([O-])cc1)NCC12CC3CC(CC(C3)C1)C2	5.9	-7.0	-10.6	3.3
Cc1cc(O)cc(O)c1-c1onc(C(F)(F)F)c1-c1cscn1	58.0*	0.6	15.4	-3.6
Nc1c(C(=O)Nc2nc3ccccc3s2)sc2nc(-c3cccs3)ccc12	-18.4	34.6*	-55.4	-31.0
COc1cccc(-c2cc(C(=O)N3CC4(C)CC3CC(C)(C)C4)no2)c1 (centres undefined)	-12.4	10.1	-5.1	-11.5
CCn1cc(C(=O)N2CCCC2)c(=O)c2cc(S(=O)(=O)N(C)C)ccc21	-5.1	-6.3	-3.5	4.0
SMILES	PLK1 inh	LYP inh 2	PLK1 PBD inh	LYP act
Cc1ccc(NC(=O)CN2C(=O)S/C(=C\c3ccc(-c4cccc(C(=O)O)c4C)o3)C2=O)cc1	5.1	55.5*	13.2	-54.4
CN1CCN(/C=N/c2c(C#N)cnn2Cc2ccccc2)CC1	1.0	5.2	-23.9	-6.7
O=C(CSc1nc2ccc(S(=O)(=O)N3CCOCC3)cc2[nH]1)N1CCOCC1	-9.6	34.1*	-10.4	-36.4
O=S(=O)(Nc1nc2ccccc2[nH]1)c1ccccc1	13.7	-4.6	19.6	2.3
O=c1[nH]ncc2c3ccccc3n(Cc3ccc(F)cc3)c12	52.5*	-5.2	1.3	4.8
Cc1ccc2c(c1)c1c(n2CC(O)CNC(CO)(CO)CO)CCCC1 (centres undefined)	62.7*	.	22.7	.
Cc1cccc(C)c1NC(=O)c1cc2c(=O)c3ccccc3oc2nc1C(F)(F)F	-11.5	10.3	-10.3	-6.5
CC1(C)Cc2c(sc3c2C2=NCCN2C=N3)CO1	57.4*	-3.6	11.4	6.0
C=CCn1cc(/C=N\NC(=O)c2cc3c(ccc4ccccc43)o2)c2ccccc21	-13.2	-1.9	-13.9	-0.2
CCOC(=O)CC(=O)CSc1nc2c(C)c(C)ccc2cc1C	-12.9	24.2*	19.6	-27.3
CCN=c1scc(C)n1/N=C/c1ccc(O)c(O)c1O	54.6*	21.2	-8.8	-17.3
CC(C)c1nnc(NC(=O)CSc2ncn[nH]2)s1	-9.2	9.6	-17.6	-10.6
CCOCC(=O)Nc1nnc(SCCOC)s1	51.5*	-5.5	-1.3	4.0
Cn1c(=O)cc(SCC(=O)NCCN2CCN(c3ccccc3F)CC2)c2cc(Cl)ccc21	-5.2	33.2*	-27.2	-32.8
O=C(O)CCC(=O)c1ccc2c(c1)OCCO2	65.6*	.	-32.8	.
O=C1CC(=C2c3ccccc3-c3ccccc32)C(=O)N1CCN1CCN(c2cccc(Cl)c2)CC1	-10.2	25.0*	-10.3	-23.5
CC1C/C(=N/O)C(C)CN1 (centres undefined)	53.1*	-1.2	-2.1	3.7
Cc1ccc(N2CC(C(=O)Nc3nccs3)CC2=O)cc1Cl (centres undefined)	11.1	-0.7	-26.3	0.0
CCOC(=O)Cc1csc(NC(=O)c2sc3nc4c(C)cc(C)cc4cc3c2N)n1	-18.9	6.8	-47.9	-1.7
O=C(O)c1ccc(-n2nnnc2SCc2ccccc2F)cc1	59.0*	.	28.6	.
CCCC(C)C1C(C#N)=C(N)Oc2cc(C)oc(=O)c21 (centres undefined)	-9.2	-0.4	-11.6	0.0
CCOC(=O)N1CCN(C(=O)CSCc2nc(-c3ccccc3C)oc2C)CC1	2.0	3.8	-9.4	-4.8
COc1nc2c(C)cccc2cc1-c1noc(-c2ccco2)n1	-14.8	23.7	12.3	-24.3
CC(C)NC(=O)c1onc(CSc2cccc(F)c2)c1C(=O)O	-3.8	2.7	24.0	0.4
O=C1CC(=C(c2ccccc2)c2ccccc2)C(=O)N1CCCCN1CCN(c2ccccc2)CC1	0.9	18.9	-8.3	-19.1
SMILES	PLK1 inh	LYP inh 2	PLK1 PBD inh	LYP act
CN(C)S(=O)(=O)c1ccc(C(=O)Nc2ccc(F)cc2F)cc1	65.6*	.	-7.5	.
COCCCNC(=S)NC1CC2CCCC(C1)N2Cc1cccs1 (centres undefined)	4.6	-4.0	11.9	8.3
CCOC(=O)c1cc2c(C(F)(F)F)cc(-c3cccnc3)nc2o1	-5.1	4.0	4.8	-6.0
O=C(OCC#CCSc1nnc(-c2ccncc2)o1)c1cccs1	54.2*	-0.6	-11.2	4.8
CCCCCSc1nnc2c(n1)OC(C)N(C(C)=O)c1ccccc1-2 (centres undefined)	57.2*	.	22.0	.
COc1cccc(C(=O)N2CCN(S(C)(=O)=O)CC2)c1	0.5	-7.1	0.1	8.2
Cc1ccc2oc3nc(C)c(C(=O)Nc4cccc(C(F)(F)F)c4)cc3c(=O)c2c1	-61.7	30.6*	-36.9	-28.5
CCC12CCCN3CCC4(C(=C(C(=O)OC)C1)Nc1ccccc14)C32 (centres undefined)	1.6	2.9	-39.0	-3.5
CCOC(=O)Cc1csc(NC(=O)CC(C)(C)C)n1	-9.2	-8.2	4.3	10.0
